According to PubChem BioAssay (NCI):
The panel holds about 83,000 compounds, 20% with a hit somewhere; the sample as a whole holds those more often.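 A percent growth of 40 corresponds to 60% growth inhibition; 0 means no net growth; -100 means all cells died. Active threshold: below 10.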 Values without a mark were called inactive. The source made the active and inactive calls.

Each compound was assayed on A498 renal (assay: NCI-60 one-dose screen, 48 h (100 = growth as untreated, 0 = no growth, -100 = all killed)). Details: 10 µM unless noted.
Experimental: Growth inhibition of the A498 human tumor cell line is measured as a screen for anti-cancer activity. Cells are grown in 96 well plates and exposed to the test compound for 48 hours. Compounds are tested at a single concentration, which is 10^-5 M for most compounds. The reported endpoint is percent growth (GI% or GIPRCNT), where numbers from 0 - 100% represent growth inhibition, and numbers from -100% - 0 represent cell death. For example, a value of 40 represents 60% growth inhibition. A value of 0 means no net growth occurred over the course of the experiment. A value of -40 indicates 40% of cells at the beginning of the experiment died by the end of the experiment. A value of -100 means all cells are dead at the end of the experiment.
NCI-60 Human Tumor Cell Lines Screen was performed using the standard one-dose NCI protocol, which is described in more detail at https://dtp.cancer.gov/discovery_development/nci-60/default.htm.
Compounds with GIPRCNT values below 10 were considered active. Activity score was based on GIPRCNT using the following formula: […]
Score is 0 for GIPRCNT values of 100 or above, 50 for GIPRCNT values of 0, and 100 for GIPRCNT values of -100.

SMILES | growth
C=CCO[C@H]1CO[C@H]2[C@@H]1OC[C@@H]2Oc1ccc(Nc2ccnc(Nc3ccc(O[C@H]4CO[C@H]5[C@@H]4OC[C@@H]5OCC=C)c(Cl)c3)n2)cc1Cl | 95.6%
CS(=O)(=O)c1ccc(-c2[nH]c3ccc(F)cc3c2/C=N/O)cc1 | 99.2%
C[C@H]1[C@H](C)CC[C@]2(C(=O)N3CCN(C)CC3)CC[C@]3(C)C(=CC[C@@H]4[C@@]5(C)C/C(=C/c6cccnc6)C(=O)C(C)(C)[C@@H]5CC[C@]43C)[C@H]12 | -83.2% (active)
CS(=O)(=O)c1ccc(-c2[nH]c3ccc(F)cc3c2/C=N/NC(N)=S)cc1 | 17%
CC(=O)NCC(=O)Nc1ccc(-c2nnc3ccccn23)nc1.CC(=O)NCC(=O)Nc1ccc(-c2nnc3ccccn23)nc1.[Pt+2] | 101%
COc1cc2c(=O)n(CCCn3ccnc3)c3c4cc5c(cc4ccc3c2cc1OC)OCO5 | -75.6% (active)
NS(=O)(=O)c1cnccc1-n1ccc(=O)c(S(N)(=O)=O)c1 | 85.4%
O=C(/C=C/c1ccccc1)c1ccc2ccccc2c1 | 93.5%
O[C@H]1CO[C@H]2[C@@H]1OC[C@@H]2Oc1ccc(Nc2ccnc(Nc3ccc(O[C@H]4CO[C@H]5[C@@H]4OC[C@@H]5O)c(Cl)c3)n2)cc1Cl | 22.7%
C[N+](C)(C)CCOC(OCC[N+](C)(C)C)(c1ccccc1)c1ccccc1 | 113%
COc1ccc(-c2nc3sc4c(c3c(=O)[nH]2)CCCC4)c2ccccc12 | -24.4% (active)
CCN(CC)CCNc1ccc(C)c2sc3cc(C)ccc3c(=O)c12 | 84.8%
Cc1nn(-c2ccccc2)c2c1C(c1ccc([N+](=O)[O-])cc1)C(C#N)=C(N)O2 (stereo not given) | 111%
COc1ccc(OC)c(Nc2nc3nonc3nc2Nc2cccc(Br)c2)c1 | -39.9% (active)
Cc1cc(N(CCCNc2ccnc3cc(Cl)ccc23)Cc2ccccn2)nc(N2CCCC2)n1 | 95.1%
CCOC(=O)Cc1csc2nc(-c3ccccc3)nn12 | 90.4%
O=C1c2cccc3c(-c4ccc(-c5nc6c7ccccc7c7ccccc7c6[nH]5)cc4)ccc(c23)C(=O)N1CCN1CCNCC1 | 107%
Fc1ccc(Nc2nc(Nc3ccc(-c4nc5ccccc5[nH]4)cc3)c3cn[nH]c3n2)cc1 | 101%
N=c1ccn2c(n1)OC1C(O)C(CO)OC12 (stereo not given) | 74.7%
Clc1ccc(-c2nc(NCCc3ccccc3)nc3c(NCCc4ccccc4)cnn23)cc1 | 71.4%

SMILES | growth
Cn1cc(-c2ccc3nc(-c4ccc(CC(=O)Nc5cc(C(C)(C)C)no5)cc4)cnc3c2)cn1 | -4.96% [30 µM] (active)
CN1CCN(C(=O)[C@]23CCC(C)(C)C[C@@H]2C2=CC[C@@H]4[C@@]5(C)Cc6c([nH]c7ccccc67)C(C)(C)[C@@H]5CC[C@@]4(C)[C@]2(C)CC3)CC1 | 96.5%
CCCCOc1nc2ccc(Cl)cc2cc1/C=C/C(=O)/C=C1/CC(c2cc3cc(Cl)ccc3nc2OCCCC)Nc2ccccc2N1 (stereo not given) | 102%
CC1(C)C(=O)/C(=C\c2cccnc2)C[C@]2(C)[C@H]3CC=C4[C@@H]5C[C@@](C)(C(=O)O)CC[C@]5(C)CC[C@@]4(C)[C@]3(C)CC[C@@H]12 | 100%
CC(C)(C)Nc1c(-c2c3ccccc3cc3ccccc23)nc2ccccn12 | 88.2%
O=C(Oc1ccc[nH]c1=O)c1cc([N+](=O)[O-])cc([N+](=O)[O-])c1 | 108%
CCN1CCN(c2ccc(Nc3cc(-c4cccnc4Nc4c(Cl)c(OC)cc(OC)c4Cl)ncn3)cc2)CC1 | 21.8%
COc1cc(C(=O)Nc2cc(O)c(CC=C(C)C)c(O)c2)cc2c1O[C@]1(C)CC[C@@H](O)C(C)(C)[C@H]1C2 | 16.7%
O=C1Nc2ccccc2SC1c1ccccc1Cl (stereo not given) | 96.3%
NC(N)=N/N=C(/c1ccccc1)c1ccccc1F | 44.9%
COc1ccc(/C=C2\COc3ccc(O)cc3C2=O)cc1OC | 90.6%
COc1ccc(-c2nc3ccccn3c2/C=C/C(=O)c2cc(OC)c(OC)c(OC)c2)cc1 | 55%
O=C1/C(=C/c2ccc([N+](=O)[O-])cc2)COc2ccc(O)c(O)c21 | 86.3%
Cn1nnnc1-c1ccc(N)cc1 | 108%
CCCCCOC(=O)c1ccc(NC(=O)CNCC(C)C)cc1 | 71.8%
C=C1C(=O)O[C@H]2[C@H]1CC/C(COC(=O)/C=C\C(=O)NCc1ccc(Cn3c(=O)sn(-c4ccc(Cl)cc4)c3=O)cc1)=C\CC[C@@]1(C)O[C@@H]21 | -15.8% (active)
CN1C[C@@H](c2ccc(Cl)cc2)[C@]2(NC(=S)N(c3ccccc3)C2=O)[C@@]12C(=O)NC1C=CC(Br)=C[C@H]12 (stereo not given in full) | 80.2%
CN(C)CCC(O)(Cc1ccccc1)c1ccccc1 (stereo not given) | 185%
CC(C)c1ccc(C(=O)OC(=O)c2ccc(C(C)C)cc2)cc1 | 92.1%
CC(C)CCC[C@@H](C)[C@H]1CCC2C3=CCn4c(=O)ccc(=O)n4C3CC[C@@]21C (stereo not given in full) | -94.8% (active)
